Results filed as inconclusive are left out. Active and inactive are the calls of the source. Rule for the calls, unless noted: active = hit-call score of the fitted dose curve at least 0.9, where 1 is the maximum; inconclusive = response in the unintended direction; inactive = score below 0.9.
Columns and labels:
[1] = ATG_Oct_MLP_CIS: Attagene CIS-FACTORIAL HepG2 Assay for human Octamer-Binding Transcription Factor (Oct) (AID 2282993; active = hit-call score of the fitted dose curve at least 0.9, where 1 is the maximum; inactive = score below 0.9); settings: HepG2 Attagene cis-factorial Oct reporter, mRNA; actives raise or lower the signal
Method in brief: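 HepG2 cells transiently transfected with cis-promoter-driven multiplexed reporter transcription units, dosed for 24 h. Reporter mRNA quantified by RT-PCR, fluorescent labelling, HpaI digestion and capillary electrophoresis; bidirectional fits versus DMSO baseline.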

[2] = biological target: Cellular tumor antigen p53 (Homo sapiens) (UniProt P04637); assay: ATG_p53_CIS: Attagene CIS-FACTORIAL HepG2 Assay for human p53 Transcription Factor (AID 2282994; active = hit-call score of the fitted dose curve at least 0.9, where 1 is the maximum; inactive = score below 0.9); settings: HepG2 p53 cis-element reporter, Attagene mRNA; actives raise or lower the signal
Method in brief: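 Multiplexed reporter mRNA assay in human HepG2 liver cells; cis-regulated units report endogenous factor activity. Values come from bidirectional curve fitting against DMSO negative control after 24 h treatment.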

[3] = biological target: human Peroxisome Proliferator-activated Receptor alpha (PPARa), PPARA (gene 5465) (UniProt Q07869); assay: ATG_PPARa_TRANS: Attagene TRANS-FACTORIAL HepG2 Assay for human Peroxisome Proliferator-activated Receptor alpha (PPARa) (AID 2283001);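 for AC50: potency for gain of reporter signal over DMSO so agonist or activator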
Method in brief: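 Measures transcriptional activity of an exogenous chimeric PPARa-Gal4 protein in transiently transfected HepG2 cells after 24 h dosing. Reporter mRNA quantified via RT-PCR and capillary electrophoresis; DMSO served as negative control.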

[4] = biological target: human Peroxisome Proliferator-activated Receptor delta (PPARd), PPARD (gene 5467) (UniProt Q03181); assay: ATG_PPARd_TRANS: Attagene TRANS-FACTORIAL HepG2 Assay for human Peroxisome Proliferator-activated Receptor delta (PPARd) (AID 2283002)
Method in brief: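 HepG2 cells transiently transfected with GAL4-UAS multiplexed reporter units driven by exogenous chimeric NR-GAL4 proteins; 24 h compound exposure. Reporter mRNA measured by RT-PCR, 6-FAM primer extension, HpaI digestion and capillary electrophoresis; gain of signal fitted relative to DMSO.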

[5] = biological target: Peroxisome proliferator-activated receptor gamma (Homo sapiens) (UniProt P37231); assay: ATG_PPARg_TRANS: Attagene TRANS-FACTORIAL HepG2 Assay for human Peroxisome Proliferator-activated Receptor-gamma (PPARg) (AID 2283007)
Method in brief: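 A TRANS-format multiplexed reporter assay measures activity of an exogenous chimeric NR-Gal4 protein in HepG2 cells. After 24 h of chemical exposure, reporter transcripts are amplified, fluorescently labelled and sized by capillary electrophoresis, with gain of signal scored against DMSO.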

[6] = biological target: Retinoic acid receptor RXR-alpha (Homo sapiens) (UniProt P19793); assay: ATG_RXRa_TRANS: Attagene TRANS-FACTORIAL HepG2 Assay for human Retinoid X Receptor alpha (RXRa) (AID 2283012)
Method in brief: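 HepG2 cells transiently transfected with multiplexed GAL4-UAS reporter units and chimeric NR-GAL4 fusions, dosed 24 h. Reporter mRNA measured by RT-PCR, FAM labelling, HpaI digestion and capillary electrophoresis; gain-of-signal fitted relative to DMSO baseline.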

[7] = biological target: human Retinoid X Receptor beta (RXRb), RXRB (gene 6257) (UniProt P28702); assay: ATG_RXRb_TRANS: Attagene TRANS-FACTORIAL HepG2 Assay for human Retinoid X Receptor beta (RXRb) (AID 2283013)
Method in brief: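 HepG2 cells transiently transfected with multiplexed reporter units driven by GAL4-UAS and exogenous chimeric NR-Gal4 proteins; treated 24 h. Reporter mRNA measured by RT-PCR, 6-FAM labelling and capillary electrophoresis; gain-of-signal fitted versus DMSO baseline.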

[8] = biological target: human Retinoic Acid Receptor gamma (RARg), RARG (gene 5916) (UniProt P13631); assay: ATG_RARg_TRANS: Attagene TRANS-FACTORIAL HepG2 Assay for human Retinoic Acid Receptor gamma (RARg) (AID 2283009)
Method in brief: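 HepG2 cells transiently transfected with multiplexed reporter units expressing chimeric RARg-GAL4 and GAL4-UAS-driven reporters; 24 h compound exposure. Reporter mRNA quantified by RT-PCR with fluorescent labelling and capillary electrophoresis; gain-of-signal fitted relative to DMSO baseline.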

[9] = biological target: human RAR-related Orphan Receptor beta (RORb), RORB (gene 6096) (UniProt Q92753); assay: ATG_RORb_TRANS: Attagene TRANS-FACTORIAL HepG2 Assay for human RAR-related Orphan Receptor beta (RORb) (AID 2283010)
Method in brief: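 HepG2 cells were transiently transfected with multiplexed GAL4-UAS reporter units expressing chimeric nuclear receptor–GAL4 proteins, then dosed for 24 h. Reporter mRNA was quantified by RT-PCR with fluorescent labelling and capillary electrophoresis; gain of signal was fitted relative to DMSO.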

[10] = biological target: human RAR-related Orphan Receptor gamma (RORg), RORC (gene 6097) (UniProt P51449); assay: ATG_RORg_TRANS: Attagene TRANS-FACTORIAL HepG2 Assay for human RAR-related Orphan Receptor gamma (RORg) (AID 2283011)
Method in brief: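 Activity is scored as increase in GAL4-UAS reporter mRNA over DMSO, detected by fluorescent RT-PCR and capillary electrophoresis in HepG2 cells transiently expressing a RORg-Gal4 chimera, 24 h after dosing.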

[11] = biological target: human Thyroid Receptor alpha (THRa1), THRA (gene 7067) (UniProt P10827); assay: ATG_THRa1_TRANS: Attagene TRANS-FACTORIAL HepG2 Assay for human Thyroid Receptor alpha (THRa1) (AID 2283014)
Method in brief: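 First, HepG2 cells receive multiple GAL4-UAS reporter units and the chimeric receptor. They are then dosed for 24 h, after which RNA is reverse-transcribed, amplified, labelled, HpaI-cut and sized by capillary electrophoresis; gain relative to DMSO is scored.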

[12] = biological target: Nuclear receptor subfamily 1 group I member 2 (Homo sapiens) (UniProt O75469); assay: ATG_PXR_TRANS: Attagene TRANS-FACTORIAL HepG2 Assay for human Pregnane X Receptor (PXR) (AID 2283008)
Method in brief: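 Measures mRNA induction of a GAL4-UAS-driven reporter in human HepG2 cells transiently expressing PXR fused to Gal4, following 24 h treatment. DMSO served as negative control and baseline.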

[13] = BSK_3C_TissueFactor: BioMAP Diversity Plus: 3C Assay for Tissue Factor Biomarker Activity (AID 2282997; active = hit-call score of the fitted dose curve at least 0.9, where 1 is the maximum; inactive = score below 0.9); settings: BioMAP 3C HUVEC, tissue factor biomarker readout; actives raise or lower the signal
Method in brief: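 Values derive from bidirectional curve fitting against DMSO of Tissue Factor ELISA signals, taken 24 h after dosing primary human umbilical vein endothelial cells.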

[14] = BSK_3C_uPAR: BioMAP Diversity Plus: 3C Assay for Urokinase-type plasminogen activator receptor (uPAR) Biomarker Activity (AID 2282998; active = hit-call score of the fitted dose curve at least 0.9, where 1 is the maximum; inactive = score below 0.9); settings: BioMAP 3C HUVEC, uPAR biomarker ELISA; actives raise or lower the signal
Method in brief: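 Human umbilical vein endothelial primary cells were exposed to test chemical for 24 h. Cell-surface uPAR was then quantified by ELISA, and responses were fitted bidirectionally against DMSO as negative control and baseline.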

[15] = BSK_3C_VCAM1: BioMAP Diversity Plus: 3C Assay for Vascular cell adhesion molecule 1 (VCAM1) Biomarker Activity (AID 2282999; active = hit-call score of the fitted dose curve at least 0.9, where 1 is the maximum; inactive = score below 0.9); settings: BioMAP 3C HUVEC, VCAM1 ELISA, cytokine-stimulated; actives raise or lower the signal
Method in brief: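 Human umbilical vein endothelial cells (3C system), biomarker read by ELISA 24 h after dosing; bidirectional fit against DMSO baseline. Cytotoxicity tracked by SRB total-protein staining in parallel cultures at biomarker time.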

[16] = BSK_4H_Eotaxin3: BioMAP Diversity Plus: 4H Assay for Eotaxin 3 Biomarker Activity (AID 2283000; active = hit-call score of the fitted dose curve at least 0.9, where 1 is the maximum; inactive = score below 0.9;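 note: CCL26 protein level quantified by ELISA in parallel with SRB cytotoxicity check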); settings: primary human endothelial cells (HUVEC); actives raise or lower the signal
Method in brief: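 Endothelial primary cells (human umbilical vein) exposed to compound for 24 h. ELISA detection of Eotaxin-3.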

[17] = read-out: Intercellular Adhesion Molecule 1 (ICAM1), ICAM1 (gene 3383); assay: BSK_3C_ICAM1: BioMAP Diversity Plus: 3C Assay for Intercellular Adhesion Molecule 1 (ICAM1) Biomarker Activity (AID 2283003; active = hit-call score of the fitted dose curve at least 0.9, where 1 is the maximum; inactive = score below 0.9); settings: primary human endothelial cells (HUVEC); actives raise or lower the signal
Method in brief: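 Primary human umbilical vein endothelial cells in the BioMAP 3C system were exposed to chemicals for 24 h, then ICAM-1 was quantified by ELISA. Activity was fitted bidirectionally against the DMSO negative control baseline.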

[18] = BSK_3C_Proliferation: Cell Proliferation Assessment in the BioMAP Diversity Plus: 3C Assay (AID 2283006; active = hit-call score of the fitted dose curve at least 0.9, where 1 is the maximum; inactive = score below 0.9;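 note: potency may reflect either rise or fall in cell number versus DMSO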); settings: primary human endothelial cells (HUVEC)
Method in brief: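 Human umbilical vein endothelial cells were grown sub-confluent and exposed to chemical for 48 h, then fixed with 10% TCA and stained with 0.1% sulforhodamine B; absorbance at 560 nm gave relative cell number, fitted bidirectionally against DMSO baseline.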

[19] = biological target: Retinoic acid receptor alpha (Homo sapiens) (UniProt P10276); assay: ATG_RARa_TRANS: Attagene TRANS-FACTORIAL HepG2 Assay for human Retinoic Acid Receptor alpha (RARa) (AID 2283005)
Method in brief: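 HepG2 transiently transfected with multiplex GAL4-UAS reporter units including a human RARa–GAL4 chimera; 24 h compound exposure. Reporter mRNA quantified by RT-PCR, 6-FAM labeling and capillary electrophoresis; gain of signal versus DMSO.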

[20] = biological target: human Retinoic Acid Receptor beta (RARb), RARB (gene 5915) (UniProt P10826); assay: ATG_RARb_TRANS: Attagene TRANS-FACTORIAL HepG2 Assay for human Retinoic Acid Receptor beta (AID 2283004)
Method in brief: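 HepG2, transient MRTU transfection, NR–Gal4 chimera, 24 h treatment; RT-PCR plus CE fluorescence detection of reporter mRNA; gain of signal vs DMSO.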

Measured: AC50

Sequence of Cellular tumor antigen p53 (Homo sapiens) (P04637 whole entry, looked up): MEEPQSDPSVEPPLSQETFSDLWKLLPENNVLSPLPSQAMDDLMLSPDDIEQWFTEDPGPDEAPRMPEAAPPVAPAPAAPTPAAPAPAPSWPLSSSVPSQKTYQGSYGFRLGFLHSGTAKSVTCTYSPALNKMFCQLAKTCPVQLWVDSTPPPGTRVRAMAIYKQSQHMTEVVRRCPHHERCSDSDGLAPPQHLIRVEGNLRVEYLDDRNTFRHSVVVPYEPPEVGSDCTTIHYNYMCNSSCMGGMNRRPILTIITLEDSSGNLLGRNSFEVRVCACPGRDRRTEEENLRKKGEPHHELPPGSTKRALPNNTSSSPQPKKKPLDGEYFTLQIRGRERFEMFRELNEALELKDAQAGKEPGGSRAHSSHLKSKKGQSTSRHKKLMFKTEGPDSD
Sequence of human RAR-related Orphan Receptor beta (RORb), RORB (gene 6096) (Q92753 whole entry, looked up, the tested form may be a part): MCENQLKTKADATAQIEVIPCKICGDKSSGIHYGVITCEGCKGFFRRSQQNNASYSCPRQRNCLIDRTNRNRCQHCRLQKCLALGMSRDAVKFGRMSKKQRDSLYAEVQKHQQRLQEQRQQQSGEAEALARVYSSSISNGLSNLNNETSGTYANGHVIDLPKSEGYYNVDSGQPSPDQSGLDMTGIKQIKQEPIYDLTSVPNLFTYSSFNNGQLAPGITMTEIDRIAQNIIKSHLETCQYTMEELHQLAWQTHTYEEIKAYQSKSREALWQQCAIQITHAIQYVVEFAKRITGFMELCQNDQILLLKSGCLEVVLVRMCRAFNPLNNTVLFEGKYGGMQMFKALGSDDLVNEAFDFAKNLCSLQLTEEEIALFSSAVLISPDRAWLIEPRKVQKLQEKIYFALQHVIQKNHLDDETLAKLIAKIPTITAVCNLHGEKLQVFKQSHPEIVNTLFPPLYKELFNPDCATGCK
Sequence of human Retinoic Acid Receptor gamma (RARg), RARG (gene 5916) (P13631 whole entry, looked up, the tested form may be a part): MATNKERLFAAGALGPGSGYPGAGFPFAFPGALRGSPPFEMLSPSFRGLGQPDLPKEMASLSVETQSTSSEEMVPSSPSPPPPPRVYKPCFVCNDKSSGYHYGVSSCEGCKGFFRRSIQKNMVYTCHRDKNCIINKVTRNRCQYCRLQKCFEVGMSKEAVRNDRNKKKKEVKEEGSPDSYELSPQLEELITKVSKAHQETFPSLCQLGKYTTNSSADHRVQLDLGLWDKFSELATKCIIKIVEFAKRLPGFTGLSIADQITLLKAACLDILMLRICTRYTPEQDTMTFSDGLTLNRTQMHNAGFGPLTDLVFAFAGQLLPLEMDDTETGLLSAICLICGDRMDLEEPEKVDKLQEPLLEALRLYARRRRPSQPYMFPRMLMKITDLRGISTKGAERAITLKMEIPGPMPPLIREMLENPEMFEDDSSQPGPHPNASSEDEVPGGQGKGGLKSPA
Sequence of Retinoic acid receptor alpha (Homo sapiens) (P10276 whole entry, looked up, the tested form may be a part): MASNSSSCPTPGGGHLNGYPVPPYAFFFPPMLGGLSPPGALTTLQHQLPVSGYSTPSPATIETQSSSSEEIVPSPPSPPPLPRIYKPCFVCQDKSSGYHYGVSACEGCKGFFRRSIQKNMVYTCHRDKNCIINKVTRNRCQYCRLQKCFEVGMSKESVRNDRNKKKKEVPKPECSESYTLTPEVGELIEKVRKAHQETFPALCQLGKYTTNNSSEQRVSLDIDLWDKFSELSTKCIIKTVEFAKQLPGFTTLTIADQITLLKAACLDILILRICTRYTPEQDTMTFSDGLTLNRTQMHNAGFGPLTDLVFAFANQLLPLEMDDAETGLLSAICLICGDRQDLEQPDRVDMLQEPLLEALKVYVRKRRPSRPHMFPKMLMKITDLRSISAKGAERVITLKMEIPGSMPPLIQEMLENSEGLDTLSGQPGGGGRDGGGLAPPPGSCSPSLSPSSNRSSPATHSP
Sequence of human RAR-related Orphan Receptor gamma (RORg), RORC (gene 6097) (P51449 whole entry, looked up, the tested form may be a part): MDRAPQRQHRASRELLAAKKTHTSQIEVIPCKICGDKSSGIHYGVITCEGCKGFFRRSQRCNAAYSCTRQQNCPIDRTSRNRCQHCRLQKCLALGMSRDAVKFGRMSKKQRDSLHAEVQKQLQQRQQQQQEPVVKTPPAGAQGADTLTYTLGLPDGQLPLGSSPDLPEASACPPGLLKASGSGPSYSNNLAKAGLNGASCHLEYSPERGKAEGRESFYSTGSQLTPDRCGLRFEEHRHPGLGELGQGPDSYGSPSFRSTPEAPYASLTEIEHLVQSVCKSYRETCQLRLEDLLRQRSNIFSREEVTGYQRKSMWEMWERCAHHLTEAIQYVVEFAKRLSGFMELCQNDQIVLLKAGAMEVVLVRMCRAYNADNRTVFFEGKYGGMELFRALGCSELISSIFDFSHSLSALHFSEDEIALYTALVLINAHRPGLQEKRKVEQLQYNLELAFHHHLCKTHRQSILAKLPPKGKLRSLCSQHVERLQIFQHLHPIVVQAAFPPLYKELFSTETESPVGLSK
Sequence of human Peroxisome Proliferator-activated Receptor alpha (PPARa), PPARA (gene 5465) (Q07869 whole entry, looked up, the tested form may be a part): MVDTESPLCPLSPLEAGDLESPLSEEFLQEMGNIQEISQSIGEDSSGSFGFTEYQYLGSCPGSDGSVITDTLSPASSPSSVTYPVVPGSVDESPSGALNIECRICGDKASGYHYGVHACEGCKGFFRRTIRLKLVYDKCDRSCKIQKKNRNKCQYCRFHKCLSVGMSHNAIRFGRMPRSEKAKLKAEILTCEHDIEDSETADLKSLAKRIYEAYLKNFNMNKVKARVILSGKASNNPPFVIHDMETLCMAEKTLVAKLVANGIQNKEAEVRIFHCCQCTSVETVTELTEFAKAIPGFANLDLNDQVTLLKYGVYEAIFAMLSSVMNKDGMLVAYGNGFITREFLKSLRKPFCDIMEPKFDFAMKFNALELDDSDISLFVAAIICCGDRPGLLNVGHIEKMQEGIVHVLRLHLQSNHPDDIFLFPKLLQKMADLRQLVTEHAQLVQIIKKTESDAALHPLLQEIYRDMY
Sequence of Retinoic acid receptor RXR-alpha (Homo sapiens) (P19793 whole entry, looked up, the tested form may be a part): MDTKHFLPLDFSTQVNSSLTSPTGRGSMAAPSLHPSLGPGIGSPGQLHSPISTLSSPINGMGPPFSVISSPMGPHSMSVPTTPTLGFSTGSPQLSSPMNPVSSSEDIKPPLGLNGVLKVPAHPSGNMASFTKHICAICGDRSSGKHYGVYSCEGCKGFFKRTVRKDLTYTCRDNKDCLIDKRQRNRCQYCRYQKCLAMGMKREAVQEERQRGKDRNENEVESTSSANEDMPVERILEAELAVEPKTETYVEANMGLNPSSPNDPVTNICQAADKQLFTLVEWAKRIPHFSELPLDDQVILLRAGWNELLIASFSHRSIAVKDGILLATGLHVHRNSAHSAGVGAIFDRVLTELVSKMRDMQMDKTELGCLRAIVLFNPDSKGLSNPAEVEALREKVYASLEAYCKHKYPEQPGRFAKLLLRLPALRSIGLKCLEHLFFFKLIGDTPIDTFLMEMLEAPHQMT
Sequence of human Peroxisome Proliferator-activated Receptor delta (PPARd), PPARD (gene 5467) (Q03181 whole entry, looked up, the tested form may be a part): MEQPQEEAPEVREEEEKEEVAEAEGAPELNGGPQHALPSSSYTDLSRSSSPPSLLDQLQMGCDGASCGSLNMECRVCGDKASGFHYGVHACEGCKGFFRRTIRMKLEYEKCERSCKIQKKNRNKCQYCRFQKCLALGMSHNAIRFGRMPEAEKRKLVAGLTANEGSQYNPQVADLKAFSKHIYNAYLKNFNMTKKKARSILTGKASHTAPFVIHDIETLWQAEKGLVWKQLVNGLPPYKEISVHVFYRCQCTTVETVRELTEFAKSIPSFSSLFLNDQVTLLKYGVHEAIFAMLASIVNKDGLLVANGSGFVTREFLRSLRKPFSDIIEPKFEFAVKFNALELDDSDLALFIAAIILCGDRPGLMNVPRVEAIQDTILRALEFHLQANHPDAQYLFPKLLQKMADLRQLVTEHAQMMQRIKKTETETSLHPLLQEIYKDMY
Sequence of Nuclear receptor subfamily 1 group I member 2 (Homo sapiens) (O75469 whole entry, looked up, the tested form may be a part): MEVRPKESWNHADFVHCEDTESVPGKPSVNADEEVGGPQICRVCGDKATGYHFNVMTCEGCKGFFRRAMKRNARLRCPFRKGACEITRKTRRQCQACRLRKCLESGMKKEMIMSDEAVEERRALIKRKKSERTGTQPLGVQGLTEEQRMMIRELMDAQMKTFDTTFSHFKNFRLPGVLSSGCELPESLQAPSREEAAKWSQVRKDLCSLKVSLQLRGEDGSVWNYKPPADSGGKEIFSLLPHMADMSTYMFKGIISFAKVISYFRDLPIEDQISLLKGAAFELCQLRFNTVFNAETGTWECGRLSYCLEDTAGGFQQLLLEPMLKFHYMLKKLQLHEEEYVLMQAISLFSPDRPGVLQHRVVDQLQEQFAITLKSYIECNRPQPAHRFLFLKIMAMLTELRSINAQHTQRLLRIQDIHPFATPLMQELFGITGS
Sequence of Peroxisome proliferator-activated receptor gamma (Homo sapiens) (P37231 whole entry, looked up, the tested form may be a part): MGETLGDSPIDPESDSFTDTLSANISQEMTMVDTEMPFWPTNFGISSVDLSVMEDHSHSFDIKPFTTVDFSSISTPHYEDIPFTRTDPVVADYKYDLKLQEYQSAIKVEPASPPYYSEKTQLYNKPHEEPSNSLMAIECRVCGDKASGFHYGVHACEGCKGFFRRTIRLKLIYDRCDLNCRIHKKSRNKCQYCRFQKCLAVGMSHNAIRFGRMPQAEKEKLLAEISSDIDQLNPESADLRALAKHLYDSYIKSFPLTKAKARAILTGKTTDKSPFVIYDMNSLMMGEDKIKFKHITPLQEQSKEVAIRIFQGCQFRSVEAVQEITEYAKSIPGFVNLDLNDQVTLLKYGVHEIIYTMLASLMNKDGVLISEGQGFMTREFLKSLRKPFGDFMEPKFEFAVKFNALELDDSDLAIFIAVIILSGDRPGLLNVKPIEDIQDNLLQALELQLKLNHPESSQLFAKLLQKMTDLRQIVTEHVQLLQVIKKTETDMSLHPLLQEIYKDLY

O=C(O)COc1ccc(Cl)cc1
inactive: [1] | [2] | [3] | [4] | [5] | [6] | [7]

C#CCO
inactive: [1] | [2] | [3] | [4] | [5] | [8] | [9] | [10] | [11]

CCCCCCCCCCCCCCC(Br)C(=O)O (configuration not stated)
active: [1] 161 µM | [3] 1.44 µM | [4] 7.74 µM | [5] 11.4 µM | [6] 26.7 µM | [7] 9.18 µM
inactive: [2] | [12] | [10]

Cc1cc(C(C)(C)c2ccc(O)c(C)c2)ccc1O
inactive: [16] | [17] | [8] | [10] | [6] | [11]
active: [1] 34.8 µM | [2] 33.7 µM | [13] 13.6 µM | [14] 10 µM | [15] 15 µM | [18] 14.3 µM | [5] 5.48 µM | [12] 3.26 µM

N#Cc1ccccc1Cl
inactive: [1] | [2] | [3] | [4] | [19] | [12] | [9]

CCC[CH2][Sn]([CH2]CCC)([CH2]CCC)[CH2]CCC
inactive: [3] | [8]
active: [1] 11.1 µM | [2] 18.5 µM | [5] 3.29 µM | [12] 9.24 µM | [6] 0.866 µM | [7] 0.0334 µM

NC(=O)c1ccc(N)nc1
inactive: [1] | [2] | [3] | [20] | [19] | [12] | [8] | [9] | [10] | [6] | [11]

O=C(NC(=O)c1c(F)cccc1F)Nc1cc(Cl)c(OC(F)(F)C(F)C(F)(F)F)cc1Cl (configuration not stated)
inactive: [1] | [2] | [3] | [5] | [12] | [8] | [9] | [6] | [7] | [11]

CCN(CCO)CCO
inactive: [1] | [2] | [3] | [19]

N#Cc1ccccc1N
inactive: [1] | [2] | [3] | [20] | [19] | [12] | [9] | [11]

O=S1(=O)OC(c2cc(Br)c(O)c(Br)c2)(c2cc(Br)c(O)c(Br)c2)c2ccccc21
inactive: [1] | [3] | [19] | [12] | [8] | [9] | [6] | [11]
active: [2] 126 µM | [5] 36.9 µM

— PubChem BioAssay (EPA / NIEHS)
